Bioassay records (PubChem)
A selection: hits, their analogues and other compounds. The true share with any hit is near 6.9%.
MCF10A rerep: induces DNA re-replication in MCF 10a normal breast cells | MCF 10A DNA re-replication, Hoechst nuclear intensity, 48 h | Potency, µM (doses to about 46.1 µM), for inactives: at the highest dose activity, positive = re-replication, actives largely listed as activators | 2.9% of 350,000 active | AID 624296; also: potency is read from the fitted curve at half-maximal effect; % of control where 0% means no effect; nearly all actives have a fitted effect of over 50% in size
SW480 rereplic: inducers of DNA re-replication in SW480 colon cancer cells | SW480 DNA re-replication, Hoechst DNA content imaging, 48 h | Potency, µM (doses to about 46.1 µM), for the others: top-dose re-replication activation, hits mostly activators | 1.8% of 340,000 active | AID 624297; also: potency is read from the fitted curve at half-maximal effect; % of control where 0% means no effect; nearly all actives have a fitted effect of over 55% in size
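First, 250 cells per well were seeded. Next, compound or vehicle (23 nL) was pinned in, plates sat 48 hr at 37 C. Finally Hoechst was added for 40 min before fluorescence scanning.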
KB-V1 MDR tox: KB-V1 MDR subline cytotoxicity; KB-V1 MDR cells viability, CellTiter-Glo, 72 h; Potency, µM (titrated, usually from 46.1 µM), actives largely listed as cytotoxic; 3.4% of 400,000 active; also: potency is read from the fitted curve at half-maximal effect; % is scaled to controls: 0 for no effect and ±100 for the full control effect; nearly all actives have a fitted effect of over 60% in size
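Potencies derive from concentration-effect curves fitted to normalized luminescence (CellTiter-Glo) of KB-V1 cells treated for 72 h at 37 degrees C in phenol-red-free DMEM containing 10% FBS.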
ASM inhibitor: inhibitors of human secretory acid sphingomyelinase; P17405; placental ASM, HMU-PC fluorogenic substrate, 60 min; Potency, µM (highest dose often 57.5 µM), inactives show at the top dose activity change, negative = inhibition, hits mostly inhibitors; 0.006% of 340,000 active; AID 504937; also: potency is read from the fitted curve at half-maximal effect
Target sequence (P17405 47-631 limits assumed): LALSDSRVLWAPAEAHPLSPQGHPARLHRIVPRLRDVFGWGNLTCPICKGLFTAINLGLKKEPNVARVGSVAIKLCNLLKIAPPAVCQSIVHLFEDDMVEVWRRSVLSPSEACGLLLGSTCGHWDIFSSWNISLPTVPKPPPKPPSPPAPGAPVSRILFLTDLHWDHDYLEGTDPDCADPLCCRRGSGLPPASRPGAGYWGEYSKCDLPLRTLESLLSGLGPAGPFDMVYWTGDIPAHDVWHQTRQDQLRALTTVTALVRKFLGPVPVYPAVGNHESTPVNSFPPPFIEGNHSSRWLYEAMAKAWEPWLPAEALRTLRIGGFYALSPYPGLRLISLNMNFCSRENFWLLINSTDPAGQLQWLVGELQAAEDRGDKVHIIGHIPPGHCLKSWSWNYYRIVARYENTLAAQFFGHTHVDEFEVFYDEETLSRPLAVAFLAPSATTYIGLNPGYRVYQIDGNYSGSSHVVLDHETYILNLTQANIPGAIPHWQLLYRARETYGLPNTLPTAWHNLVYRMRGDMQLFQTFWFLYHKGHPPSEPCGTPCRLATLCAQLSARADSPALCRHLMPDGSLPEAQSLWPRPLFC
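HMU-PC0 cleavage (9 uM final) by human placental ASM, 60 min at 37 °C following 10 min compound exposure at RT; stopped at pH 10, fluorescence Ex 386/Em 447 nm.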
KB-3-1 cytotox: kills parental KB-3-1 adenocarcinoma cells | AID 1347075 | 1.4% of 400,000 active | KB-3-1 viability, CellTiter-Glo ATP luminescence, 72 h | Potency, µM (series often up to 46.1 µM), most hits filed as cytotoxic; also: potency is read from the fitted curve at half-maximal effect; % is scaled to controls: 0 for no effect and ±100 for the full control effect; nearly all actives have a fitted effect of over 60% in size
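Viability of parental KB-3-1 cells, measured by CellTiter-Glo luminescence, followed a 72 h incubation at 37 °C with pinned compounds in phenol-red-free DMEM containing 10% FBS.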
Giardia killer: kills Giardia lamblia; Giardia lamblia trophozoite viability; activity change, % at 7.66 µM, hits read low; 0.15% of 340,000 active; AID 540267; in the data active = activity change below about -80%; inconclusive = between about -30% and that limit;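 also: parasites exposed to compound for two days anaerobically before the ATP read; % is scaled to controls: 0 for no effect and ±100 for the full control effect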
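Each well holds 100 Giardia trophozoites and compound. After two days (48 hrs) at 37 deg C in anaerobic conditions, ATP is quantified by luminescence.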
Starred values were filed as active, the others as inactive; i = inactive; ? = inconclusive; nt = no result given; ! = not confirmed by another sample; [ ] = dose if it differs, or a comment. Unless noted, calls follow the shape of the dose curve; as a rule, active = well fitted curve in the direction sought with a large enough effect; inconclusive = small, poorly fitted or top-dose-only effect, or another doubt; inactive = no such curve, though single readings can be large; an effect the other way counts as inactive or inconclusive.

SMILES	MCF10A rerep	SW480 rereplic	KB-V1 MDR tox	ASM inhibitor	KB-3-1 cytotox	Giardia killer
C(=C\c1ccncc1)/c1ccncc1	12.0%	2.8%	i	1.2%	i	24.5
O=C(Nc1cccc(NC(=O)c2ccc([N+](=O)[O-])o2)c1)c1ccco1	2.31µM*	4.11µM*	?	-0.8%	?	-84.7*
CNCC(C)COc1ccccc1OCc1ccccc1 (configuration not stated)	-0.4%	9.6%	20.6µM*	3.0%	i	2.9
CC[N+]1(C)CCC(O)(/C=C/c2ccccc2)C(C(=O)/C=C/c2ccccc2)C1 (configuration not stated)	?	20.6µM*	?	-3.5%	?	-0.6
CC(=O)NC1C(=O)N(CCc2ccccc2)c2ccc(Br)cc21 (configuration not stated)	26.7%	2.1%	5.8µM*	-8.0%	i	7.8
COc1ccc(CC(=O)NCc2cccc(CNC(=O)Cc3ccc(OC)c(OC)c3)c2)cc1OC	-0.8%	-9.4%	i	7.0%	i	-7.0
COc1cc2c3nnc(-c4ccccc4)c-3cn(Cc3ccc(F)cc3)c2cc1OC	?	18.4µM*	i	75.3%	i	-7.8
COc1ccc(-c2nn(-c3ccccc3)cc2C2NC(=O)NC(C)=C2C(=O)OC(C)C)cc1Cl (configuration not stated)	nt	nt	i	nt	?	nt
Cc1occc1-c1nnc(-c2cc([N+](=O)[O-])cc([N+](=O)[O-])c2)o1	-0.3%	13µM*	i	-6.9%	i	-21.7
O=C(Nc1ccccc1[N+](=O)[O-])c1cc(S(=O)(=O)N2CCOCC2)cs1	23.1µM*	?	nt	-1.8%	nt	-20.7
Cc1ccc(S(=O)(=O)Nc2cc(-c3nn(C)c(=O)c4ccccc34)ccc2N2CCOCC2)cc1	?	16.4µM*	i	-6.9%	i	-13.1
O=S(=O)(NC1CC1)c1ccc(S(=O)(=O)N2CCC3(CC2)OCCO3)cc1	-6.6%	-7.6%	?	-2.0%	i	-14.1
CCCCNC(=O)Cn1cnc2c(cnn2-c2ccc(C)c(C)c2)c1=O	1.7%	-10.2%	i	1.5%	i	13.5
CCOc1ccc(S(=O)(=O)N2c3ccccc3CC2C)cc1 (configuration not stated)	?	1.64µM*	1.46µM*	-4.3%	1.16µM*	-13.7
COC(=O)c1c(NC(=O)Cc2cccs2)sc(C(=O)N2CCCCC2)c1C	9.4%	-2.3%	16.4µM*	-1.7%	i	0.7
Cc1ccccc1OCC(=O)NNC(=S)NC(=O)c1ccco1	14.1µM*	?	i	0.9%	?	0.5
O=S(=O)(O)c1cccc2cccc(Nc3ccccc3)c12	20.6µM*	16.4µM*	i	115.8%	i	-18.6
COC(=O)[C@@]12C[C@@H](CC(=O)NCc3ccc(OC)c(OC)c3)C(=O)N(Cc3ccccc3)C1=CCC(C)(C)C2	nt	nt	i	nt	i	nt
O=C(NCC1CCCO1)c1cc2n(n1)C(C(F)(F)F)CC(c1ccc(Br)cc1)N2 (configuration not stated)	8.3%	0.2%	8.2µM*	-0.7%	i	-17.3
COc1ccc(NS(=O)(=O)c2cc(C(=O)N3CCN(C/C=C/c4ccccc4)CC3)ccc2C)cc1	11.1%	-0.9%	5.8µM*	-1.5%	18.4µM*	-0.8
CCOc1ncccc1C(=O)N1CCN(c2cc(Cl)ccc2C)CC1	14.6µM*	0.651µM*	0.82µM*	?	2.06µM*	-1.3
COc1cc2nc(C)sc2cc1SC	1.0%	-3.7%	i	-0.9%	i	-12.9
O=C(COc1cccc2c1CCN(Cc1ccccc1)C2=O)NCc1ccco1	-2.0%	0.2%	i	-0.4%	i	-9.2
C#CCN1C(C)=C(C(=O)OC)C(c2cccc([N+](=O)[O-])c2)C(C(=O)OCC)=C1C (configuration not stated)	3.2%	2.5%	11.6µM*	-6.9%	i	-0.1
O=C(CSc1nc(-c2ccccc2)c(-c2ccccc2)o1)Nc1nncs1	?	5.1%	i	3.2%	i	-8.1
SMILES	MCF10A rerep	SW480 rereplic	KB-V1 MDR tox	ASM inhibitor	KB-3-1 cytotox	Giardia killer
Cc1cc(CC(=O)O)n(C)c1C(=O)c1ccc(Cl)cc1	29.9µM*!	-53.1%	i	2.0%	i	-14.9
O=C(NCCC1CCCCN1S(=O)(=O)c1cccs1)C(=O)Nc1cccc(F)c1 (configuration not stated)	?	-3.0%	16.4µM*	-0.6%	i	0.8
CC1(C)COC(c2ccc3c(c2)OCO3)OC1	-0.9%	2.8%	?	2.3%	i	-25.0
COc1ccccc1NC(=O)C(=O)NCCC1CCCCN1S(=O)(=O)c1cccs1 (configuration not stated)	21.2%	-71.9%	i	10.1%	?	-19.4
O=C(NCCCN1CCOCC1)c1ccc(Cl)c([N+](=O)[O-])c1	?	-32.9%	i	0.1%	i	-8.6
CN(C)c1cc[n+](CC(=O)Nc2cccc([N+](=O)[O-])c2)cc1	-0.5%	0.6%	i	-6.7%	?	2.6
O=C(N/N=C/c1cc(Br)c(O)c(Br)c1O)c1ccc2c(c1)OCCO2	18.6%	?	?	50.9%	?	-5.7
O=C(Nc1ncccc1O)c1cccc(S(=O)(=O)N2CCc3ccccc32)c1	-1.8%	0.0%	i	-1.4%	i	-6.0
O=C(Nc1nn[nH]n1)c1cc(-c2ccc(Cl)c(Cl)c2Cl)nc2ccccc12	-2.2%	-1.2%	i	-0.7%	i	-16.8
O=C(O)c1cc2ccccc2c(N=Nc2cccnc2)c1O	?	9.1%	?	0.9%	?	-82.4*
CCOc1ncccc1C(=O)N1CCN(C(=O)c2ccccc2)CC1	3.7%	5.7%	i	-1.5%	?	-4.4
Cc1[nH]n(-c2ccccc2)c(=O)c1C(=O)c1ccccc1	?	-136.5%	?	-1.7%	?	-7.0
O=C(NS(=O)(=O)N1CCOCC1)C1=C(N2CCCC2)COC1=O	5.2%	12.1%[9.22 µM]	i	6.2%	i	20.9
Cn1c(C(=O)N(Cc2ccccc2)Cc2ccccn2)cc2sccc21	1.2%	-5.9%	i	-1.0%	i	-14.7
CCCCNC(=O)c1cc2c(-c3ccc(Cl)cc3)nn(C)c2s1	?	2.7%	i	-23.8%	i	14.9
C(=C\c1nc(N2CCCC2)c2ccccc2n1)/c1ccccc1	?	?	?	2.2%	23.1µM*	-3.2
CC(S(=O)(=O)c1ccccc1)S(=O)(=O)c1ccccc1	nt	nt	i	nt	i	nt
COc1ccccc1CNC(=O)CN1CCN(c2ccc(C(C)=O)cc2)CC1	21.0%	6.3%	?	0.6%	i	21.7
